# Screens deposited in PubChem BioAssay by National Center for Advancing Translational Sciences (NCATS).
# Rows were chosen to be rich in hits. Some 12% of all compounds tested hit in one or more screens of this group.
# G9a block: G9a (human) methyltransferase inhibition | Q96KQ7 | G9a H3K9 monomethylation, AlphaScreen, 2 h | Potency, µM (doses to about 102 µM), usual class: inhibitors | 350,000 tested, 8.8% active | AID 504332; also: nearly all actives have a fitted effect of over 75% in size
#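 AlphaScreen detection with an anti-monomethyl H3K9 antibody quantified product after a 2 h room-temperature reaction containing 500 nM biotinylated H3K9 peptide, 20 µM SAM and 20 nM enzyme, which had been preincubated 15 min with compound.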
# PLK1 PBD inh: inhibitors of human PLK1 polo-box domain binding. P53350. Plk1 PBD binding of FITC phosphopeptide, fluorescence polarization. Potency, µM, most hits filed as inhibitors. 360,000 tested, 2.8% active. AID 720504; also: series mostly up to about 57 µM; nearly all actives have a fitted effect of over 65% in size
# JMJD2A Tudor: JMJD2A Tudor domain (human) inhibition. AlphaScreen JMJD2A-Tudor / H3K4me3 peptide binding. 390,000 tested, 4.4% active. AID 504339. Potency, µM (highest dose often 114 µM), actives largely listed as inhibitors; also: nearly all actives have a fitted effect of over 50% in size
# Target sequence (O75164 whole entry, looked up, the tested form may be a part): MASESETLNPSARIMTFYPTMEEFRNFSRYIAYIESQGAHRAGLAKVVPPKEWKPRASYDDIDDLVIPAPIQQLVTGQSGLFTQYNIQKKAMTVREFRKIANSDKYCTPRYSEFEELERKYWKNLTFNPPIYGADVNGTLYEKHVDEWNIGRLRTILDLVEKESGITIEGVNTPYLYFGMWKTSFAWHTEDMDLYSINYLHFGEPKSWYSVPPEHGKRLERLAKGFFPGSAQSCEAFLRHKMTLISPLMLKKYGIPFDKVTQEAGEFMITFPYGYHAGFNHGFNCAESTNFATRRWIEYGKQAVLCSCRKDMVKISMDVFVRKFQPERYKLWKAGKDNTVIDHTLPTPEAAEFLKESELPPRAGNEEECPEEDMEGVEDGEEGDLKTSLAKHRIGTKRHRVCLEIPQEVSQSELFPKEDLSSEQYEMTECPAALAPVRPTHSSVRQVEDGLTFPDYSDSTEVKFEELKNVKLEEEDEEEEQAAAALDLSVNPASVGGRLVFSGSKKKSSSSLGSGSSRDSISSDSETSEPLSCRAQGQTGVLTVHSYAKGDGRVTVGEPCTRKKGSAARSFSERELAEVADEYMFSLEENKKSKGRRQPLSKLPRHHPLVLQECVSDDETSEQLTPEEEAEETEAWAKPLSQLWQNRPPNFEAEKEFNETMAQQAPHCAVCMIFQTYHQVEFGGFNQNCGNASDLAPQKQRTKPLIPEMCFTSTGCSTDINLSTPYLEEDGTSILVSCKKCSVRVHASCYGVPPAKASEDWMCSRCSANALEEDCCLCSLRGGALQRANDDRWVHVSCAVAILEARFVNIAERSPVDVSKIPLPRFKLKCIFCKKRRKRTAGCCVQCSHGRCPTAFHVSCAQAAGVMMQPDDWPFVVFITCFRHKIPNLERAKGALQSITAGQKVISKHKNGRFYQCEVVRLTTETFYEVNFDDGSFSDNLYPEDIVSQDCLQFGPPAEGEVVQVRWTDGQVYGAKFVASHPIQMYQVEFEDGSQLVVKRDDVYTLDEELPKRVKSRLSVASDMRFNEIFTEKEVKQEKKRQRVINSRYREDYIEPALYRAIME
# HP1b binding inh: blocks HP1-beta chromodomain binding to methylated histone tails; P83916; AlphaScreen HP1-beta / biotin-H3K9me3 peptide binding; Potency, µM (titrated, usually from 114 µM), hits mostly inhibitors; 390,000 tested, 0.56% active; AID 540317; also: nearly all actives have a fitted effect of over 70% in size
#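 Compound inhibition of the preformed complex between 50 nM HP1-beta and 50 nM biotinylated H3K9me3 peptide was read by AlphaScreen. Buffer was PBS pH 7.4 with 0.01% Tween-20. Incubations ran 30 min at room temperature, with 10 ug/mL donor/acceptor beads.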
# BAZ2B block: blocks human BAZ2B; Potency, µM (series often up to 114 µM), hits mostly inhibitors; AlphaScreen BAZ2B-H3K14Ac peptide displacement; Q9UIF8; 360,000 tested, 4.4% active; AID 504333; also: nearly all actives have a fitted effect of over 60% in size
#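 Compounds, titrated to a top concentration of 110 uM, were incubated 30 min at room temperature with preformed BAZ2B/acetyl-K14 H3 peptide complex (50 nM each). Proximity signal was measured by AlphaScreen after 20 min with beads.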
# PI5P4Ka inh: inhibitors of human PI5P4K alpha; PI5P4Kalpha enzyme, ADP-Glo luminescence, 60 min; stronger effect = lower value; max response, %; 330,000 tested, 1.2% active; active = max response of -50% or lower; inconclusive = between -30% and -50%; inactive = -30% or higher; also: value at the top dose of about 77 µM
#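 Compounds were pin-transferred onto PI5P4Kalpha and substrate in HEPES pH 7.4 buffer with EGTA, CHAPS and 5% DMSO. ATP (5 microM final) started the reaction, which ran 60 minutes at room temperature before ADP-Glo detection.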
# Hits are given with their value; . = inactive; ? = inconclusive; / = not tested or not shown; [ ] = dose if it differs, or a comment. Unless noted, calls follow the shape of the dose curve; as a rule, active = well fitted curve in the direction sought with a large enough effect; inconclusive = small, poorly fitted or top-dose-only effect, or another doubt; inactive = no such curve, though single readings can be large; an effect the other way counts as inactive or inconclusive.
SMILES,G9a block,PLK1 PBD inh,JMJD2A Tudor,HP1b binding inh,BAZ2B block,PI5P4Ka inh
CC1CCN(S(=O)(=O)c2ccc3c(c2)N(C)C(=O)CC(=O)N3C)CC1,28µM,13µM,.,.,.,.
CC(C(=O)O)n1ncc2ccccc2c1=O (stereo not drawn),.,10.6µM,.[11.4 µM],.,.,.
O=C(CNC1CCCCCC1)c1cccs1,.,29.9µM,?,?,.,.
COc1ccccc1NC(=O)CN1C(=O)COc2ccc(S(=O)(=O)N3CCCCCC3)cc21,.,30µM,?,.,.,.
C[C@H](CO)NC(=O)c1nc[nH]c1C(=O)N[C@H](C)c1ccccc1,/,.,/,/,/,.
O=C(NCc1cccs1)c1nc2c(nnn2Cc2ccc(F)cc2)c(=O)[nH]1,.,.,.,.,.,/
Cc1ccccc1N1CCN(C(=S)c2ccc(-c3ccc([N+](=O)[O-])cc3)o2)CC1,/,?,?,?,7.9µM,.
CC(=O)C1=C(O)C(=O)N(c2ccc(Br)cn2)C1c1ccccc1[N+](=O)[O-] (stereo not drawn),40µM,?,.,.,.,.
Cc1ccc(CC2CC(=O)N(Cc3ccco3)C2=O)cc1 (stereo not drawn),40µM,.,.,.,.,?
CN(C)CC(=O)c1ccc(-c2ccccc2)cc1,32µM,.,.,.,/,/
O=C(CCn1c(=O)c2ccccc2n(CC(=O)Nc2cccc(F)c2)c1=O)NCCc1ccccc1,.,/,.,.,.,/
O=c1[nH]nc(N2CCOCC2)c(=O)[nH]1,/,4.7µM,.[11.4 µM],.,.,?
COc1ccc(Cl)cc1NC(=O)Cc1ccc(NC(=O)N2CCCCc3ccccc32)cc1,.,/,.,.,.,/
S=c1[nH]nc(COc2ccccc2)n1/N=C/c1ccc(Br)s1,7.9µM,?,56µM,.,.,.
O=C(c1ccc(N2CCCCC2)c([N+](=O)[O-])c1)N(Cc1ccccc1)c1ccccn1,?,.,45µM,?,32µM,.
N#Cc1ccccc1CSc1nc(N)cc(N)n1,/,.,.,.,.,.
CSc1oc(-c2ccco2)nc1S(=O)(=O)c1ccc(Br)cc1,39.8µM,.,.,.,.,.
CCOc1cc(Br)c(/C=C2/C(=O)N(C)C(=S)N2CC(=O)OC)cc1OC,.[12.7 µM],.,.,.,.,.
COc1ccccc1NC(=O)N(Cc1ccco1)Cc1cc2cc(C)cc(C)c2[nH]c1=O,44.7µM,.,?,.,?,.
Cc1cccc(C)c1Cn1c(C)c(C(=O)NCCC#N)sc1=O,/,.,/,/,/,.
Cc1cc(C)c(OCCCCCn2ccnc2)c(C)c1,.,.,.,.,?,.
CCCCCC(=O)Nc1ccc(C(=O)CN2C(=O)NC3(CCCCCC3)C2=O)cc1,.,.,.,.,.,.
COc1ccccc1C1C([N+](=O)[O-])=CC([N+](=O)[O-])=CN1C (stereo not drawn),?,.,.,.,.,.
Cc1ccc(CN2CCSc3ccc(C(=O)N4CCN(c5ccccc5)CC4)cc32)cc1,18µM,/,?,.,.,/
COc1cc(C(=S)N2CCCC2)cc(OC)c1OC,39.8µM,.,.,.,.,.
SMILES,G9a block,PLK1 PBD inh,JMJD2A Tudor,HP1b binding inh,BAZ2B block,PI5P4Ka inh
Cc1cc(C(=O)C(C)OC(=O)c2cnccn2)c(C)n1-c1ccccc1 (stereo not drawn),56µM,.,?,.,25µM,.
CCC(CO)Oc1cc(NC(=O)c2ccc(C)cc2)c2ncn(C(C)C)c2c1 (stereo not drawn),.[2.33 µM],.,.,.,?,.
COc1ccc(OCc2nc(N)nc(Nc3ccccc3)n2)cc1,?,.,.,.,.,.
CCOc1ccc(N=Nc2c(=O)[nH]n3c(=O)cc(C)[nH]c23)cc1,?,.,56µM,.,50µM,.
COc1ccc(CNC(=O)c2cnc(C)cn2)cc1,.,.,.,.,50µM,?
CC(=NNc1nc2ccccc2o1)c1ncccn1,/,.,10µM,.,/,.
C/C(=N\Nc1ccc2nncn2n1)c1ccco1,/,.,.,.,.,.
CC1(C(=O)NS(=O)(=O)c2ccc3ccccc3c2)CCN1C(=O)Cc1ccc(-c2ccccc2)cc1 (stereo not drawn),/,42µM,/,/,/,.
CC(=O)Nc1ccc(SCC(=O)N(C)CC(=O)Nc2ccccc2Cl)cc1,/,7.5µM,.,.,/,.
COc1cc(/C=N/O)ccc1OCc1ccccc1Cl,.,.,.,.,.,.
O=C(O)CC(Cc1ccccc1)(C(=O)O)c1ccccc1 (stereo not drawn),.,.,.,.,.,.
Cc1cc(C)c[n+](CC(=O)c2ccc(-c3ccccc3)cc2)c1,50µM,.,.,.,.,.
CSc1ccc(CN2CCCC(N3CCN(c4ccccc4)CC3)C2)cc1 (stereo not drawn),.,.,?,.,?,.
O=C(CCC(=O)NCc1ccccc1)NCc1ccccc1,?,.,.,.,.,.
O=C(Nc1ccc(Br)cn1)c1coc(=O)c(Br)c1,50µM,.,.,.,?,?
COc1ccc(CCNC(=O)CN(Cc2ccc(Cl)cc2)S(C)(=O)=O)cc1,/,.,.,.,.,.
Cc1[nH]n(-c2ccccc2)c(=O)c1C=Nc1ccc2[nH]c(=O)[nH]c2c1,?,.,.,.,.,.
Cc1nnc(N/N=C/c2ccccc2C(F)(F)F)n1N,45µM,.,.,.,.,.
Cc1ccc(N2C(=O)N(CC(=O)Nc3ccccc3C(F)(F)F)C(=O)C2C)cc1 (stereo not drawn),.[2.33 µM],.,.,.,.,.
CC(C)Sc1oc(-c2ccco2)nc1S(=O)(=O)c1ccc(F)cc1,10µM,.,?,.,.,/
S=C(NCCc1ccccc1)Nc1ccc(Br)cn1,7.1µM,.,.,.,?,.
O=C(NCCc1ccccc1)c1ccc2c(c1)N(Cc1ccccc1Cl)C(=O)c1ccccc1S2,.,/,.,.,.,/
CCCNc1ccc(-c2nc(-c3ccncc3)no2)cc1[N+](=O)[O-],.,/,.,.,.,/
CN(C)c1ccc(CNC(=O)CCS(=O)(=O)c2ccc3c(c2)n(C)c(=O)c(=O)n3C)cc1,18µM,.,?,.,?,.
CN(C(=O)CSc1nc2ccccc2s1)c1c(N)n(Cc2ccccc2)c(=O)[nH]c1=O,25µM,?,.,.,.,.
Cc1ccc(C(O)c2ncc(-c3ccccc3C)[nH]2)cc1F (stereo not drawn),/,.,/,/,/,.
CC(C)(C)c1ccc(CC(=O)N2CCC2(C)C(=O)N2CCCCC2)cc1 (stereo not drawn),/,.,/,/,/,.
C/C(=N\NC(=O)c1cc(C)nc2ccccc12)c1ccccn1,.[2.33 µM],.,20µM,.,7.94µM,.
